Assay results from PubChem BioAssay (NCI).
About 83,000 compounds went through this panel and 20% of them were active in at least one assay; those are over-represented in the sample as a whole.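 Cell lines were cultured in 96-well plates, exposed to a single compound concentration, and assessed for percent growth 48 hours later.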 Values without a mark were called inactive. Activity calls are given as the source filed them. Rule for the calls: active = growth percent below 10; inactive = the rest.

Key:
Assay in all cases: NCI-60 one-dose screen, 48 h (100 = growth as untreated, 0 = no growth, -100 = all killed)
BT-549 breast = conditions: 10 µM unless noted
SW-620 colon = conditions: 10 µM unless noted
MCF7 breast = conditions: 10 µM
HCT-116 colon = conditions: 10 µM unless noted
HCC-2998 colon = conditions: 10 µM unless noted
KM12 colon = conditions: 10 µM unless noted
MDA-MB-435 melanoma = conditions: 10 µM unless noted

Row | SMILES | growth (BT-549 breast) | growth (SW-620 colon) | growth (MCF7 breast) | growth (HCT-116 colon) | growth (HCC-2998 colon) | growth (KM12 colon) | growth (MDA-MB-435 melanoma)
1 | CN1CCN(c2nc(Nc3ccc(O)cc3)nc3ccccc23)CC1 | 70.8% | 57.2% | 44.9% | 94.6% | 46.1% | 65.6% | –
2 | O=c1oc2ccc(F)cc2c(=O)n1-c1ccc(Cl)cc1F | – | 11.3% | 2.65% (active) | 3.98% (active) | 9.7% (active) | 2.07% (active) | 1.54% (active)
3 | O=c1oc2ccc(Cl)cc2c(=O)n1-c1ccc(I)cc1F | – | 7.19% (active) | 3.96% (active) | 2% (active) | 16.2% | -18.3% (active) | -6.3% (active)
4 | CC1=C(C(=O)OCC2CCN(C(=O)OC(C)(C)C)CC2)[C@H](c2cccc(Br)c2)C2=C(CC(C)(C)CC2=O)N1 | – | 28.2% | 13.8% | 17.7% | 49.2% | 25% | 24.9%
5 | COc1ccc(/C=C2\SC(=Nc3ccccc3)NC2=O)cc1 | -72.2% (active) | -74.2% (active) | -85% (active) | -82.2% (active) | -87.5% (active) | -89.6% (active) | –
6 | O=S1(=O)N(Cc2ccccc2)[C@@H](Cc2ccccc2)[C@H](O)[C@H](O)[C@H](Cc2ccccc2)N1Cc1ccccc1 | 15.7% | 9.22% (active) | – | -36.5% (active) | -45.7% (active) | -41.7% (active) | -4.2% (active)
7 | O=c1oc2ccc(Br)cc2c(=O)n1-c1ccc(Cl)cc1F | – | 9.75% (active) | 3.69% (active) | 1.83% (active) | 22.7% | – | -8.83% (active)
8 | NCCNc1nc2ccc(F)cc2c2c(=O)c3cc(F)ccc3sc12 | – | -73.5% (active) | -15.2% (active) | -87.1% (active) | 14.8% | 17.8% | 13.4%
9 | COc1cc(OC)cc(N2C(=O)N(Cc3ccc(C(C)(C)C)cc3)c3ccccc3S2(=O)=O)c1 | 99.6% | 82.2% | 90.7% | 76.2% | -46% (active) | 82.6% | –
10 | CCN1C(=O)N(CC)C2Nn3c(s/c(=C4\C(=O)N(C(C)C)c5ccccc54)c3=O)=NC21 (stereo unspecified) | – | 32.4% | 9% (active) | 6.5% (active) | 34.6% | 28.5% | 1.02% (active)
11 | CCCCCCCCCCOC(=O)c1ccccc1C(=O)OCCCC | 114% | 102% | 102% | 84.9% | 108% | 105% | –
12 | O=C(Nc1ccc(Br)cc1F)c1cc(Cl)ccc1O | – | 11.7% | 0.423% (active) | -30.5% (active) | 9.31% (active) | -30.9% (active) | -13.9% (active)
13 | O=c1oc2ccc(I)cc2c(=O)n1-c1ccc(F)cc1F | – | 19.7% | 5.86% (active) | 6.72% (active) | 26% | 3.81% (active) | 1.74% (active)
14 | CC(=O)SC1CC(=O)C=C2CCC3C4CCC(=O)OC4(C)CCC3C21C (stereo unspecified) | 92.4% | 103% | 97% | 102% | 99.3% | 104% | –
15 | COc1ccc(C(O)(CCC(C)C)C(CN2CCOCC2)c2ccc(Cl)cc2)cc1 (stereo unspecified) | 62.2% | 28.5% | 55.6% | 26.6% | 64.6% | 48% | –
16 | CN1C(=O)N(C)C2C1NN=c1s/c(=C\c3ccc([N+](=O)[O-])cc3)c(=O)n12 (stereo unspecified) | – | 37.8% | 26% | 37.6% | 84.9% | 35.5% | 6.25% (active)
17 | CC(=O)n1cc(-c2c[nH]c3ccccc23)c(-c2ccc(Cl)cc2)n1 | – | 89% | 71.5% | 61.7% | 109% | – | 88.5%
18 | O=C(Nc1ccc(Cl)cc1F)c1cc(F)ccc1O | – | 9.96% (active) | 3.15% (active) | 3.99% (active) | 11.7% | 0.993% (active) | 0.146% (active)
19 | CC[C@@H](C)[C@H](NC(=O)Cn1cc(CNC(=O)[C@@H](NC(=O)OCc2ccccc2)C(C)C)nn1)C(=O)O | – | 105% | 100% | 107% | 101% | 109% | 102%
20 | CC[C@]1(O)C[C@@H]2CN(CCc3c([nH]c4ccccc34)[C@@](C(=O)OC)(c3cc4c(cc3OC)N(C)[C@H]3[C@@](O)(C(=O)OC)[C@H](OC(=O)CCCBr)[C@]5(CC)C=CCN6CC[C@]43[C@@H]65)C2)C1 | – | 22.4% | 12.9% | 5.16% (active) | 9.27% (active) | 7.23% (active) | -36% (active)
21 | C1CCN(c2nc(N3CCCCC3)nc(N3CCOCC3)n2)CC1 | 109% | 103% | – | 105% | 90.7% | 106% | 101%
22 | CC(C)C[C@H](C(=O)N[C@H](C(N)=O)C(C)C)N1CC=CCN(OCc2ccccc2)S1(=O)=O | 98.5% [2.5 µM] | 102% [2.5 µM] | – | 83.2% [2.5 µM] | 108% [2.5 µM] | 114% [2.5 µM] | 115% [2.5 µM]
23 | COc1cc(C2C3=C(COC3=O)N(CCO)c3cc4c(cc32)OCCO4)cc(OC)c1O (stereo unspecified) | -3.23% (active) | 17.2% | – | 12.8% | -10.7% (active) | -15.3% (active) | -35.1% (active)

Row | SMILES | growth (BT-549 breast) | growth (SW-620 colon) | growth (MCF7 breast) | growth (HCT-116 colon) | growth (HCC-2998 colon) | growth (KM12 colon) | growth (MDA-MB-435 melanoma)
24 | COc1nc2c(c(=O)n1C)N=C1c3ccccc3C(=O)C1C(c1ccccc1)N2 (stereo unspecified) | 81.1% | 88.4% | 88.2% | 89.9% | 106% | 79.3% | –
25 | O=c1oc2ccc(I)cc2c(=O)n1-c1ccc(Br)cc1F | – | 8.98% (active) | 1.77% (active) | 0.474% (active) | 16.2% | -4.63% (active) | -3.14% (active)
26 | CSc1nc2c(c(=O)[nH]1)N=C1c3ccccc3C(=O)C1C(c1ccccc1)N2 (stereo unspecified) | 40% | 29.8% | 17.3% | 21.8% | 53.1% | 28.1% | –
27 | CCCCCCc1cc2cc(-c3nc4ccccc4[nH]3)c(=Nc3ccccc3C)oc2cc1O | 77.3% | 29.6% | 17.5% | 19.2% | -78.2% (active) | 36.4% | –
28 | NC1C(N)C(N)C1N (stereo unspecified) | 107% | 106% | – | 103% | – | 119% | 122%
29 | COc1ccc(C2C3=C(COC3=O)N(CCO)c3cc4c(cc32)CCC4)cc1OC (stereo unspecified) | 29.2% | 14.7% | – | 14.3% | -0.413% (active) | -8.65% (active) | -45.6% (active)
30 | NC1(N2SC(S)=C3CCCC=C32)CCCCC1 | – | 99.3% | 95.4% | 98.4% | 101% | 102% | 107%
31 | CCOC(=O)C1=C(C)c2ccc(OC)c(OC)c2C1 | 108% | 104% | – | 102% | 91.2% | 101% | 112%
32 | O=C(COc1cc(O)c2c(=O)cc(-c3ccccc3)oc2c1)Nc1ccccc1 | – | 87.5% | 85.3% | 57.4% | 99.7% | – | 95.3%
33 | O=c1oc2ccc(Br)cc2c(=O)n1-c1ccc(F)cc1F | – | 16.3% | 2.33% (active) | 4.49% (active) | 17.4% | 4.24% (active) | 2.57% (active)
34 | O=C1c2cc(Br)ccc2Oc2cc([N+](=O)[O-])ccc2N1c1ccc(I)cc1F | – | 94.2% | 97.1% | 87.5% | 102% | 100% | 102%
35 | O=c1oc2ccc(I)cc2c(=O)n1-c1ccc(I)cc1F | – | 8.02% (active) | 2.88% (active) | 2.66% (active) | 21% | -10.7% (active) | -4.7% (active)
36 | O=c1oc2ccc(F)cc2c(=O)n1-c1ccc(Br)cc1F | – | 10.2% | -3.48% (active) | 2.22% (active) | 13.4% | 0.328% (active) | 0.521% (active)
37 | O=c1oc2ccc(Br)cc2c(=O)n1-c1ccc(I)cc1F | – | 10% | 1.41% (active) | 0.0693% (active) | 18.3% | -18% (active) | -1.76% (active)
38 | O=C(c1ccccc1)N(C(=S)NCCc1ccc(Cl)cc1)c1ccc(Cl)cc1 | – | 62.8% | 20.8% | 45.3% | 61.9% | 26.8% | 37.9%
39 | O=C(COc1cc(O)c2c(=O)cc(-c3ccccc3)oc2c1)Nc1ccccc1C(F)(F)F | – | 21.8% | 49.8% | 5.84% (active) | 90% | 68.5% | 78%
40 | O=C(N/N=C/c1ccccc1Cl)C(=O)Nc1cccc(C(F)(F)F)c1 | – | 104% | 97.3% | 92.1% | 96.6% | 103% | 98.4%
41 | COc1cccc(C2=NN3C(C2)c2ccccc2OC3c2ccc(/C=C3\SC(=O)NC3=O)cc2)c1 (stereo unspecified) | – | 97.8% | 90.7% | 109% | 106% | 94.6% | 105%
42 | Cc1nc2ccccc2c(/C=C/c2ccccc2)c1C(=O)/C=C/c1ccc(Cl)cc1 | – | 3.99% (active) | 14.2% | -5.14% (active) | 12.4% | 21.4% | -9.81% (active)
43 | Clc1ccc(-c2nnc(COc3ccc(C4=NNC(c5ccco5)C4)cc3)o2)cc1 (stereo unspecified) | – | 94.5% | 17.3% | 86.1% | 82.3% | 70.9% | 93.1%
44 | CN(CCc1ccccc1)C(=S)N(C(=O)c1ccc([N+](=O)[O-])cc1)c1ccc(Cl)cc1 | – | 75.3% | 33% | 67.3% | 110% | 49.6% | 85.9%
45 | O=C(CCc1nnc2sc(COc3ccccc3)nn12)c1nc2ncccc2[nH]1 | – | 85.8% | 94.5% | 91.3% | 99.8% | 99.8% | 101%
